Where “and” joins values, the source holds several entries; their conditions need not be identical. Equal entries are not always repeated. Records with an inconclusive call do not appear. Calls of active or inactive are those of the source. How the source made its calls: active means hit-call score of the fitted dose curve at least 0.9, where 1 is the maximum; inconclusive means response in the unintended direction; inactive means score below 0.9.
What was measured:
[1] = target: rat CYP2C11, Cyp2c11 (gene 29277) (UniProt P08683); test: NVS_ADME_rCYP2C11: NovaScreen (NVS) CYP450-related Enzyme Activity (ADME) Assay for rat CYP2C11 (AID 2283118)
Summary of the method: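 Cell-free recombinant rat enzyme with fluorescent substrate; readout 0.33 h after dosing, loss of signal versus acetonitrile control. Initial duplicate single-point at 10 uM; actives rerun in concentration series.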

[2] = target: rat CYP2C12, Cyp2c12 (gene 25011) (UniProt P11510); test: NVS_ADME_rCYP2C12: NovaScreen (NVS) CYP450-related Enzyme Activity (ADME) Assay for rat CYP2C12 (AID 2283119)
Description: (§1) NVS_ADME_rCYP2C12 is a biochemical, single-readout assay that uses extracted gene-proteins in a cell-free assay. Measurements were taken 0.5 hour after chemical dosing in a 96-well plate.NVS_ADME_rCYP2C12 is one of one assay component(s) measured or calculated from the NVS_ADME_rCYP2C12 assay. It is designed to make measurements of enzyme activity, a form of enzyme reporter, as detected with fluorescence intensity signals by Fluorescence technology.Data from the assay component NVS_ADME_rCYP2C12 was analyzed into 1 assay endpoint. This assay endpoint, NVS_ADME_rCYP2C12, was analyzed in the positive analysis fitting direction relative to Acetonitrile as the negative control and baseline of activity. Using a type of enzyme reporter, loss-of-signal activity can be used to understand changes in the enzymatic activity as they relate to the gene Cyp2c12. Furthermore, this assay endpoint can be referred to as a primary readout, because this assay has produced multiple assay endpoints where this one serves a enzymatic activity function. To generalize the intended target to other relatable targets, this assay endpoint is annotated to the cyp intended target family, where the subfamily is xenobiotic metabolism.
Binding assays used specific radioligands (tritiated, iodinated) with non-radioactive competitive displacement ligands in agonist or antagonist protocols (as indicated) and various reference compounds and inhibitors to titrate specific binding to receptors and transporters. Most enzyme assays (CYPs, kinases, phosphatases, proteases, HDACs) used recombinant protein and specific substrates (fluorescence mostly, some colorimetric and radioactive) and inhibitors, followed by a biochemical separation of substrate and product. All assays for the biochemical HTS were initially run in duplicate at a single concentration (10 uM for CYP450 assays and 25 uM for all others). […] Each assay was run with positive and negative controls, and concurrent controls on every plate. The follow-up (secondary) screen tested active chemical-pairs in concentration series, as well as a few additional assays not tested in the primary screen, some selected negative inactives, and several cases re-run in the concentration series for confirmatory purposes.

rat CYP2C6, gene 293989 = test: NVS_ADME_rCYP2C6: NovaScreen (NVS) CYP450-related Enzyme Activity (ADME) Assay for rat CYP2C6 (AID 2283120)
Summary of the method: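 Cell-free recombinant rat CYP2C6 with fluorogenic substrate, read by fluorescence 1 h after dosing; acetonitrile as negative control. Primary screen at 10 uM in duplicate, actives then in concentration-response up to 20 uM.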

[3] = target: rat CYP2C13, Cyp2c13 (gene 171521) (UniProt P20814); test: NVS_ADME_rCYP2C13: NovaScreen (NVS) CYP450-related Enzyme Activity (ADME) Assay for rat CYP2C13 (AID 2283121)
Summary of the method: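 Recombinant rat CYP2C13 with fluorogenic substrate, 0.75 h cell-free incubation; primary screen in duplicate at 10 uM, actives followed in concentration series. Fluorescence loss relative to acetonitrile control indicates inhibition.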

[4] = target: rat CYP2D2, Cyp2d26 (gene 25053) (UniProt P10634); test: NVS_ADME_rCYP2D2: NovaScreen (NVS) CYP450-related Enzyme Activity (ADME) Assay for rat CYP2D2 (AID 2283124)
Summary of the method: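 Recombinant rat CYP2D2 in a cell-free fluorogenic activity assay, fluorescence read 0.75 h after dosing. Primary screen in duplicate at 10 uM; actives re-run singly in concentration-response to 20 uM, relative to acetonitrile.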

[5] = target: rat CYP3A2, Cyp3a2 (gene 266682) (UniProt P05183); test: NVS_ADME_rCYP3A2: NovaScreen (NVS) CYP450-related Enzyme Activity (ADME) Assay for rat CYP3A2 (AID 2283128)
Summary of the method: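 Cell-free rat CYP3A2 enzyme assay with fluorescent substrate, read 0.5 h after dosing. Primary duplicate screen at 10 uM; actives run in concentration-response up to 20 uM, relative to acetonitrile baseline.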

[6] = target: rat CYP2D1, Cyp2d1 (gene 266684) (UniProt P10633); test: NVS_ADME_rCYP2D1: NovaScreen (NVS) CYP450-related Enzyme Activity (ADME) Assay for rat CYP2D1 (AID 2283122)
Description: as §1, with “NVS_ADME_rCYP2D1” for “NVS_ADME_rCYP2C12”, “0.75” for “0.5”, “plate.NVS_ADME_rCYP2D1” for “plate.NVS_ADME_rCYP2C12”, “NVS_ADME_rCYP2D1,” for “NVS_ADME_rCYP2C12,”, “Cyp2d1.” for “Cyp2c12.”
Binding assays used specific radioligands (tritiated, iodinated) with non-radioactive competitive displacement ligands in agonist or antagonist protocols (as indicated) and various reference compounds and inhibitors to titrate specific binding to receptors and transporters. Most enzyme assays (CYPs, kinases, phosphatases, proteases, HDACs) used recombinant protein and specific substrates (fluorescence mostly, some colorimetric and radioactive) and inhibitors, followed by a biochemical separation of substrate and product. All assays for the biochemical HTS were initially run in duplicate at a single concentration (10 uM for CYP450 assays and 25 uM for all others). Assay-chemical combinations meeting a pre-defined threshold (e.g., 30% inhibition and other criteria defined below) were then run in singleton concentration-response format with maximum concentration of 20 uM for CYPs and 50 uM for all others. Each assay was run with positive and negative controls, and concurrent controls on every plate. The follow-up (secondary) screen tested active chemical-pairs in concentration series, as well as a few additional assays not tested in the primary screen, some selected negative inactives, and several cases re-run in the concentration series for confirmatory purposes.

Caspase-1 (Homo sapiens) = Caspase-1 (Homo sapiens) (UniProt P29466); test: NVS_ENZ_hCASP1: NovaScreen (NVS) Enzymatic Assay for human Caspase 1 (CASP1) (AID 2283132)
Summary of the method: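 Cell-free enzymatic assay with E. coli-expressed recombinant protein; fluorescence intensity read 1 hour after dosing. Single-concentration duplicate screen at 25 uM, then concentration-response up to 50 uM; activity fitted relative to DMSO, loss of signal meaning inhibition.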

[7] = target: human Caspase 10 (CASP10), CASP10 (gene 843) (UniProt Q92851); test: NVS_ENZ_hCASP10: NovaScreen (NVS) Enzymatic Assay for human Caspase 10 (CASP10) (AID 2283133)
Description: NVS_ENZ_hCASP10 is a biochemical, single-readout assay that uses extracted gene-proteins from E. coli in a cell-free assay. Measurements were taken 1 hour after chemical dosing in a 96-well plate.NVS_ENZ_hCASP10 is one of one assay component(s) measured or calculated from the NVS_ENZ_hCASP10 assay. It is designed to make measurements of enzyme activity, a form of enzyme reporter, as detected with fluorescence intensity signals by Fluorescence technology.Data from the assay component NVS_ENZ_hCASP10 was analyzed into 1 assay endpoint. This assay endpoint, NVS_ENZ_hCASP10, was analyzed in the positive analysis fitting direction relative to DMSO as the negative control and baseline of activity. Using a type of enzyme reporter, loss-of-signal activity can be used to understand changes in the enzymatic activity as they relate to the gene CASP10. Furthermore, this assay endpoint can be referred to as a primary readout, because this assay has produced multiple assay endpoints where this one serves a enzymatic activity function. To generalize the intended target to other relatable targets, this assay endpoint is annotated to the protease intended target family, where the subfamily is cysteine protease. […]

[8] = target: human Acetylcholinesterase (AChE), ACHE (gene 43) (UniProt P22303); test: NVS_ENZ_hAChE: NovaScreen (NVS) Enzymatic Assay for human Acetylcholinesterase (AChE) (AID 2283129)
Summary of the method: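 Cell-free colorimetric enzyme-activity assay; compounds read 0.33 hour after dosing, loss of signal vs DMSO baseline. Primary screen in duplicate at 25 uM single concentration, with active compounds retested in concentration series.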

Sequence of rat CYP2C11, Cyp2c11 (gene 29277) (P08683 whole entry, looked up): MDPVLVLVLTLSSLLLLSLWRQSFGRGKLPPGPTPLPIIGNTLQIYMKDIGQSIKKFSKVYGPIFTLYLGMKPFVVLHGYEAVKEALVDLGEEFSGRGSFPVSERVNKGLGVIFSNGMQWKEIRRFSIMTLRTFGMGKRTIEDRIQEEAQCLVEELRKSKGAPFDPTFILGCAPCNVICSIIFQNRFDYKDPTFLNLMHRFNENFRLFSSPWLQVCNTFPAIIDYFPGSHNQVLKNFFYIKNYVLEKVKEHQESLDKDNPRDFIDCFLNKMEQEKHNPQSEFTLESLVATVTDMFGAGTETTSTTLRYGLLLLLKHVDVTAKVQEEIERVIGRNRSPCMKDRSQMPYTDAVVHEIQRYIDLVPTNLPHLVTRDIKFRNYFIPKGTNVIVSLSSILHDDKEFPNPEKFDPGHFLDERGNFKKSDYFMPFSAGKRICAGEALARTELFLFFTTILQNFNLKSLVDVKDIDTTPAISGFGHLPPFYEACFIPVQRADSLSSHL
Sequence of rat CYP2D2, Cyp2d26 (gene 25053) (P10634 whole entry, looked up): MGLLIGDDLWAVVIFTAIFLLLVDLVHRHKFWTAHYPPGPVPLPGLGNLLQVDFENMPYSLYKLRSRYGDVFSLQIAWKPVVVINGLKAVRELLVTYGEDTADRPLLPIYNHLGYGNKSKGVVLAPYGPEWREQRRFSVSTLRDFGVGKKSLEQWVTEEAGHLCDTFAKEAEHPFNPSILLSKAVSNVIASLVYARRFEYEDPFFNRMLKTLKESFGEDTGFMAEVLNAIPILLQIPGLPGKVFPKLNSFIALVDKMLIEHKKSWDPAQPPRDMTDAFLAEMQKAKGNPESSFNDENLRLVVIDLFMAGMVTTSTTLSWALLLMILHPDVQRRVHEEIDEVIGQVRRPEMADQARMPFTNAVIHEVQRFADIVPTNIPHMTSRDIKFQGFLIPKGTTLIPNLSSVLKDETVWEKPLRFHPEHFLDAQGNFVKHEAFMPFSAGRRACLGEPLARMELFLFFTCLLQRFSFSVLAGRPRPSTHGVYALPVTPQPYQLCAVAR
Sequence of rat CYP2C13, Cyp2c13 (gene 171521) (P20814 whole entry, looked up): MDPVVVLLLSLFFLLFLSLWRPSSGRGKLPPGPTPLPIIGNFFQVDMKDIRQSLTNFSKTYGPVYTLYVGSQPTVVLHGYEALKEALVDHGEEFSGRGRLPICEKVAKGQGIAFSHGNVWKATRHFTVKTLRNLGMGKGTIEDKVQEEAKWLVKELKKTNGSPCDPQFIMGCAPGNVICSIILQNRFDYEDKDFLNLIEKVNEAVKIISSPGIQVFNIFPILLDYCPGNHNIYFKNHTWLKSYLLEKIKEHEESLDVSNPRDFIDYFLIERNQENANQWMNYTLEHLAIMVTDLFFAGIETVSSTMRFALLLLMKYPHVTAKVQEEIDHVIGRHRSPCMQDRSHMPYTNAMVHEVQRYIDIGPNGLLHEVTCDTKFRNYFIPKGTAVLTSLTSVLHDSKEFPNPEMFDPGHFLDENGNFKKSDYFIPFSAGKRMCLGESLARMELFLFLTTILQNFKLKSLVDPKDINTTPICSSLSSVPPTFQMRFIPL
Sequence of human Acetylcholinesterase (AChE), ACHE (gene 43) (P22303 whole entry, looked up): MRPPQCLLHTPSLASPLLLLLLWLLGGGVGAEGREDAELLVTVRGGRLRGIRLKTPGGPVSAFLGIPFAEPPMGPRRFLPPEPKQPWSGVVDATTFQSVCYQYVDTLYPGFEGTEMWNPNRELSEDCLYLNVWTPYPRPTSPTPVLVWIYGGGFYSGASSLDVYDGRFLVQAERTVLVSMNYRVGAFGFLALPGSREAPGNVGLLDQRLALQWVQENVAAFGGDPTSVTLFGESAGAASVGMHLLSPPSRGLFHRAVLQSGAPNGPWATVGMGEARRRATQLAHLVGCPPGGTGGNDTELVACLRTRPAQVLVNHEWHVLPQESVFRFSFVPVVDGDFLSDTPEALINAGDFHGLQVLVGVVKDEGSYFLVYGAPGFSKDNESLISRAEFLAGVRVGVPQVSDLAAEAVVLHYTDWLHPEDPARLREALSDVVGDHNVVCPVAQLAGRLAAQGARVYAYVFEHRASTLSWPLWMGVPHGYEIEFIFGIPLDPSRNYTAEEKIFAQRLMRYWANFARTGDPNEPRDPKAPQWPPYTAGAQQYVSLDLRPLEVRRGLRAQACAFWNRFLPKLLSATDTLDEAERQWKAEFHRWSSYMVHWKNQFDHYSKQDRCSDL
Sequence of rat CYP3A2, Cyp3a2 (gene 266682) (P05183 whole entry, looked up): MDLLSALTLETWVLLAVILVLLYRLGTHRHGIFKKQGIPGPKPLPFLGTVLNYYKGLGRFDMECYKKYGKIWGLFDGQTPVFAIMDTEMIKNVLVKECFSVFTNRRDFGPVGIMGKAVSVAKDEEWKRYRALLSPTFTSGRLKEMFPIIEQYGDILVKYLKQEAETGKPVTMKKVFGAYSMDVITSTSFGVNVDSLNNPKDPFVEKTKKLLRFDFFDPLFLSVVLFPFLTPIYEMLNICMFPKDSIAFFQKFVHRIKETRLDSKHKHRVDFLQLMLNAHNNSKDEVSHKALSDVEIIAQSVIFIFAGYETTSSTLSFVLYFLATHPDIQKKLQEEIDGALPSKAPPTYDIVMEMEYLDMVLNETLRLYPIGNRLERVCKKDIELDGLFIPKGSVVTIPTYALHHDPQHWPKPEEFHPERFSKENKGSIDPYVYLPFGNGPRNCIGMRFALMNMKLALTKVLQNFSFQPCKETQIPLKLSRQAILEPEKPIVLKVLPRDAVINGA
Sequence of rat CYP2C12, Cyp2c12 (gene 25011) (P11510 whole entry, looked up): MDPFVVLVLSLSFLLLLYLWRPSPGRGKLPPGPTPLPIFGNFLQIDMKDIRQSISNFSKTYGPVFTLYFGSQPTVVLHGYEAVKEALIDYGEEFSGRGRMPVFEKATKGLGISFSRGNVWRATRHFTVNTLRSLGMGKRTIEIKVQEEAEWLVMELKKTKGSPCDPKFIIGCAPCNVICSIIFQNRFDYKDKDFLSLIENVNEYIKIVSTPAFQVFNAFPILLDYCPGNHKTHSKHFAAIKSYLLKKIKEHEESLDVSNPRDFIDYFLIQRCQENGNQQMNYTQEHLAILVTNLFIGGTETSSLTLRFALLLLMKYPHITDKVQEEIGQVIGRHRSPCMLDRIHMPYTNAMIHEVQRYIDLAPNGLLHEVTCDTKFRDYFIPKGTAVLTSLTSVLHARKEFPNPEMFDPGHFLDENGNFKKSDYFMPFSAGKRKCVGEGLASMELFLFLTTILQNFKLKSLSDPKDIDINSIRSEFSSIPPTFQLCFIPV
Sequence of rat CYP2D1, Cyp2d1 (gene 266684) (P10633 whole entry, looked up): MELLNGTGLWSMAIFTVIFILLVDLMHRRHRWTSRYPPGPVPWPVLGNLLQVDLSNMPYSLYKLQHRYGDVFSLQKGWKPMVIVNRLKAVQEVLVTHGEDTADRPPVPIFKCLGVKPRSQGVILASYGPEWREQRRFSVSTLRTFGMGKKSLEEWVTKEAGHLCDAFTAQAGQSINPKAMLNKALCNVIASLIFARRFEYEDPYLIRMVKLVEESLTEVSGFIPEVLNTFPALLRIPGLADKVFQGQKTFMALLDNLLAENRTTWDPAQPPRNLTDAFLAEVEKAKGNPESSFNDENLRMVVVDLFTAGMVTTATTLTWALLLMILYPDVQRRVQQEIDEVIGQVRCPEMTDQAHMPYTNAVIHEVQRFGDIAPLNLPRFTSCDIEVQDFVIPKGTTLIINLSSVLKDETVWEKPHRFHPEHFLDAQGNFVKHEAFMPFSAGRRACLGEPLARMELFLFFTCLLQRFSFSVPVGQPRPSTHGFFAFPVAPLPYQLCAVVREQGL
Sequence of Caspase-1 (Homo sapiens) (P29466 whole entry, looked up): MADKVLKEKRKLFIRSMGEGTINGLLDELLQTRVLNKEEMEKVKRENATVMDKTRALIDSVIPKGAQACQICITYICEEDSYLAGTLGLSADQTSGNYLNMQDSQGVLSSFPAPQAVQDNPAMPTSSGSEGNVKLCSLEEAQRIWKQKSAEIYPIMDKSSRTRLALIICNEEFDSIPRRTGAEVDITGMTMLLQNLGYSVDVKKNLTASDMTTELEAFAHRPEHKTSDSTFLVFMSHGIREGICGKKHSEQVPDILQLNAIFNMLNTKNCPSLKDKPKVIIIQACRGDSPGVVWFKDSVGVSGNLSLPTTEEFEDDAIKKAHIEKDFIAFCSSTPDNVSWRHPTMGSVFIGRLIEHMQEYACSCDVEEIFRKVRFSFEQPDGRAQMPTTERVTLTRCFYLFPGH
Sequence of human Caspase 10 (CASP10), CASP10 (gene 843) (Q92851 whole entry, looked up): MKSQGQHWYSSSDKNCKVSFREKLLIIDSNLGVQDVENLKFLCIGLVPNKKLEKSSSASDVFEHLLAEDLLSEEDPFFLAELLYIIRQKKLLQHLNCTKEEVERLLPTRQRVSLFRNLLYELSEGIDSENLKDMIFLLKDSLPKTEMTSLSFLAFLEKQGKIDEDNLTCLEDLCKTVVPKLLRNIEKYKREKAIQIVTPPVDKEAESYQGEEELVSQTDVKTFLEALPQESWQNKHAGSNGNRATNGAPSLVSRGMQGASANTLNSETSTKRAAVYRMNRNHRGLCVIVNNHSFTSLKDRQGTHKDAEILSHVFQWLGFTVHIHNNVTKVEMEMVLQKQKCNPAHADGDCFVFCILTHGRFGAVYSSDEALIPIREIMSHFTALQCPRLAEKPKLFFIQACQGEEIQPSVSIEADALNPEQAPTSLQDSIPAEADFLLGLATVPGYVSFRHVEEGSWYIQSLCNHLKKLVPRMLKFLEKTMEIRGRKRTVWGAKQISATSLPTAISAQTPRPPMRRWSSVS

In the case of `COP(=S)(OC)Oc1ccc([N+](=O)[O-])c(C)c1`, the AC50 [1] is reported as 0.392 µM (active), the AC50 [2] is reported as 8.05 µM (active) and the AC50 (rat CYP2C6, gene 293989) is reported as 0.177 µM (active). The AC50 [3] was 10 µM (active), the AC50 [4] was 5.28 µM (active) and the AC50 [5] was 4.29 µM (active).

For `CCN(CC)c1nc(C)cc(OP(=S)(OC)OC)n1`, the AC50 (rat CYP2C6, gene 293989) was 0.723 µM (active).

In the case of `CC(C)=CC1C(C(=O)OCc2coc(Cc3ccccc3)c2)C1(C)C` (centres undefined), the AC50 [6] is reported as 5.37 µM (active), the AC50 [5] is reported as 7.04 µM (active) and the outcome (Caspase-1 (Homo sapiens)) is reported as “inactive”.

In the case of `Nc1c(Cl)c(Cl)nc(C(=O)O)c1Cl`, the AC50 [7] is reported as 10.5 µM (active).

`CC1(C)CCC(=Cc2ccc(Cl)cc2)C1(O)Cn1cncn1` (centres undefined) was tested, and the AC50 [1] was 0.384 µM (active), the outcome [4] was “inactive” and the AC50 [5] was 0.225 µM (active).

With `CNC(=O)Oc1cccc2ccccc12` the AC50 [8] was 25 µM (active).

For `N#CN=C1SCCN1Cc1ccc(Cl)nc1`, the AC50 [8] was 19.6 µM (active).

In the case of `CCN(CC)C(=O)C(C)Oc1cccc2ccccc12` (centres undefined), the AC50 [1] is reported as 0.951 µM (active), the AC50 (rat CYP2C6, gene 293989) is reported as 4.21 µM (active) and the AC50 [4] is reported as 6.02 µM (active). The AC50 [5] was 5.34 µM (active) and the outcome (Caspase-1 (Homo sapiens)) was “inactive”.

`CCOc1cc(C(C)(C)C)ccc1C1COC(c2c(F)cccc2F)=N1` (centres undefined) was tested, and the AC50 [1] was 10 µM (active), the AC50 [4] was 0.55 µM (active) and the AC50 [5] was 2.18 µM (active).

With `Cn1c(-c2ccccc2)cc(-c2ccccc2)[n+]1C` the AC50 [4] was 5.35 µM (active).

For `O=C1C2CC=CCC2C(=O)N1SC(Cl)(Cl)Cl` (centres undefined), the outcome [2] was “inactive”.

With `CCC(C)n1c(=O)[nH]c(C)c(Br)c1=O` (centres undefined) the AC50 [6] was 3.93 µM (active) and the outcome [8] was “inactive”.

`COc1ccc(-c2ccccc2)cc1NNC(=O)OC(C)C` was tested, and the outcome [1] was “inactive”, the AC50 [3] was 1.17 µM (active) and the AC50 [5] was 0.832 µM (active).

For `N#Cc1c[nH]cc1-c1cccc2c1OC(F)(F)O2`, the outcome [8] was “inactive”.

For `CCCN(CC)CC1COC2(CCC(C(C)(C)C)CC2)O1` (centres undefined), the AC50 [4] was 6.05 µM (active) and 2.09 µM (active).

With `CC(C)(C)C(=O)C(Oc1ccc(Cl)cc1)n1cncn1` (centres undefined) the AC50 [1] was 4.29 µM (active), the AC50 [3] was 0.246 µM (active) and the AC50 [6] was 6.43 µM (active). The AC50 [4] was 5.33 µM (active) and 5.52 µM (active).

`CCCCOCN(C(=O)CCl)c1c(CC)cccc1CC` was tested, and the AC50 (rat CYP2C6, gene 293989) was 3.34 µM (active), the AC50 [3] was 10 µM (active) and the AC50 [4] was 3.35 µM (active).

`CCCCC(C#N)(Cn1cncn1)c1ccc(Cl)cc1` (centres undefined) was tested, and the AC50 [1] was 2.39 µM (active), the AC50 [2] was 4.51 µM (active) and the AC50 [3] was 4.37 µM (active). The AC50 [6] was 8.64 µM (active), the AC50 [4] was 6.44 µM (active) and the AC50 [5] was 2.96 µM (active).

With `Cc1ccc(N=CN(C)C=Nc2ccc(C)cc2C)c(C)c1` the AC50 [5] was 1.23 µM (active).

In the case of `C=CCOC(=O)C(C)(C)OC(=O)c1cc(-n2c(=O)cc(C(F)(F)F)n(C)c2=O)ccc1Cl`, the outcome [2] is reported as “inactive” and the AC50 [5] is reported as 0.407 µM (active).
